# Sampled rows, rich in hits. Any-hit rate of the full collection: about 27%.
# CYP2C9 activ – activators of human CYP2C9; activation factor at 5 µM; recombinant CYP2C9, luciferin-H conversion, luminescence; active compounds read high; factor 1 = untreated enzyme, 0 = blocked; P11712; hit rate 1.4% among 96,000;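 active = activation factor of 2 or more for CYP2C9 at a 5 µM dose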;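 also: 0 = sulfaphenazole-blocked wells and 1 = vehicle-only wells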
# Target sequence (P11712 whole entry, looked up): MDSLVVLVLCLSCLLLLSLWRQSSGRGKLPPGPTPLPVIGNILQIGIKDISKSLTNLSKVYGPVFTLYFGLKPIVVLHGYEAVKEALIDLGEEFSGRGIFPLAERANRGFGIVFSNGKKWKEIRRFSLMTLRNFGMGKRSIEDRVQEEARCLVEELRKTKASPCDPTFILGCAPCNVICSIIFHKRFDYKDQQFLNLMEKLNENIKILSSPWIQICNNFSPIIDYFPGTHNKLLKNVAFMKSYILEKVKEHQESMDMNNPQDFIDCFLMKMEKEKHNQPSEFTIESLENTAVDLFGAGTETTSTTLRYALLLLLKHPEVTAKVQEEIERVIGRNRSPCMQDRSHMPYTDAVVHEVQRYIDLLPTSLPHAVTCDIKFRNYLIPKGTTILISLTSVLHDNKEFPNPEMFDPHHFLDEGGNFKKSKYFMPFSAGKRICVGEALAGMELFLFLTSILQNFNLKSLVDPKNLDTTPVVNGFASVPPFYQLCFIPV
# CYP2C9 inhib – human CYP2C9 inhibition; P11712; CYP2C9 Supersomes, luciferin-H conversion, luminescence; inhibition, % at 5 µM; hit rate 20% among 96,000;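 active = blocking of liver enzyme CYP2C9 beyond about 50% at 5 µM, limit read from the data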
# sEH activator – increases human soluble epoxide hydrolase activity; P34913; purified human sEH enzymatic activity, activator screen; activation, % at 2 µM; hit rate 0.04% among 91,000; AID 717; in the data active = activation above about 37%
# sEH inh – inhibitors of human soluble epoxide hydrolase; inhibition, % at 2 µM; P34913; recombinant human sEH enzymatic activity assay; AID 707; hit rate 0.34% among 91,000; in the data active = inhibition above about 80%
# CYP2C19 activ – cytochrome P450 2C19 (human) activation. recombinant CYP2C19, luciferin-H EGE luminescence; active compounds read high; 0 = fully inhibited enzyme, 1 = untreated enzyme. activation factor at 5 µM. 96,000 tested, under 10 active. AID 1025;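 active = activation factor of at least 2 at 5 µM in the primary screen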;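 also: 0 = wells with 2.5 mM tranylcypromine and 1 = vehicle-only wells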
# CYP2C19 inhib – blocks human cytochrome P450 2C19. CYP2C19 Supersomes, luciferin-H EGE luminescence, 30 min. P33261. inhibition, % at 5 µM. AID 778. hit rate 21% among 96,000;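 active = CYP2C19 inhibition above a set limit at 5 µM in the primary screen, cut at about 50% in these data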;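 also: plate controls were negative control wells for no effect and 2.5 mM tranylcypromine positive control for full effect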
# * marks the source's active call; other numbers are inactive results; . = no result given.
SMILES,CYP2C9 activ,CYP2C9 inhib,sEH activator,sEH inh,CYP2C19 activ,CYP2C19 inhib
Cc1ccc2[nH]c(=O)c(CN(Cc3ccco3)C(=O)c3ccncc3)cc2c1,0,96.0*,.,.,0,99.8*
CS(=O)(=O)N(Cc1ccccc1)c1ccc(C(=O)NCc2cccnc2)cc1,0.1,91.2*,2.7,-2.0,0.1,91.3*
O=C(CN1CCN(Cc2ccccc2)CC1)Nc1cccc(C(F)(F)F)c1,0.5,50.7*,14.8,-15.8,0.4,55.0*
CCC(Sc1nc2n[nH]c(C)c2c(=N)n1-c1cccc(Cl)c1C)C(=O)N(CC)CC (stereo not given),0.4,59.2*,2.2,-5.5,1,4.2
Cc1ccccc1NC(=S)N(C)Cc1cccs1,0.8,23.8,-2.5,1.8,0.3,74.9*
CCOc1ccc(CC(=O)N2CCN(c3ccc(N4CCOCC4)nn3)CC2)cc1OCC,0.9,8.4,.,.,1,-1.4
C=CCn1c(SC(C)C(=O)NCc2ccc3c(c2)OCO3)nnc1C1CCCCC1 (stereo not given),0.4,57.1*,.,.,0.4,56.1*
Cc1c(S(=O)(=O)N2CCN(C(c3ccccc3)c3ccccc3)CC2)c(=O)n(C)c(=O)n1C,0.8,16.2,11.2,-13.0,1.1,-13.4
O=C(c1cc(-c2ccccn2)nc2ccc(Br)cc12)N1CCc2ccccc2C1,0.1,88.7*,16.3,-18.6,0.1,87.1*
COCCCNC(=O)Cn1cc2c(n1)CCC(C)C2 (stereo not given),1.2,-23.3,.,.,1,-3.2
COc1ccc(NC(=O)CN2CCN(CC(=O)Nc3ccccc3Cl)CC2)c(OC)c1,0.3,73.7*,9.5,-7.2,0,97.7*
Cc1ccc(-c2csc3ncnc(N4CCN(C(=O)c5ccccc5)CC4)c23)cc1,0.2,78.6*,4.0,-2.5,0.3,73.0*
COc1cccc(/C=N/NC(=O)CSc2nnc(C)n2-c2ccccc2)c1O,1.1,-5.2,0.6,1.6,1,-4.6
COc1ccc(C2C(C(=O)Nc3cccc(C)n3)c3ccccc3C(=O)N2C)cc1 (stereo not given),0.6,43.4,-11.1,11.4,0.8,16.8
O=C(C1CCN(S(=O)(=O)c2cccnc2)CC1)N1CCN(c2ccccc2Cl)CC1,1.2,-18.9,8.1,-10.1,1.2,-16.5
CCC(=O)Nc1ccc(S(=O)(=O)NCc2ccco2)cc1,1.1,-5.7,8.0,-11.2,0.8,18.0
COc1ccccc1CN1C(=O)CN(C2CCCC2)C(=O)C1c1ccc(F)cc1 (stereo not given),0.8,24.1,12.3,-12.9,0.8,21.3
Cc1cccc(NCc2nc3ccccc3n2C)c1,0.9,9.1,14.1,-19.1,0.5,46.2
CC(C)Cc1nnc(NS(=O)(=O)Cc2ccccc2)s1,0.4,63.1*,-10.7,9.2,1,4.3
CC(C)c1nc(SCC(=O)NCc2ccccc2)n[nH]1,1.1,-13.0,8.8,-4.5,0.5,54.2*
O=C(Cn1c(CN2CCCCC2)nc2ccccc2c1=O)NCc1ccco1,0.3,75.0*,4.8,-5.4,0.5,54.7*
COC(=O)c1sccc1NC(=O)CSc1ccccc1NS(=O)(=O)c1ccc(Cl)cc1,0.2,83.7*,10.0,-8.1,0.4,59.0*
CC1CC(C)CN(S(=O)(=O)c2cccc(C(=O)OCCN3CCCC3=O)c2)C1 (stereo not given),1,-4.3,16.4,-12.8,1,4.3
COc1ccccc1OCc1nnc(SCC(=O)N2CCCCC2)n1-c1ccccc1,0.9,6.8,-1.6,5.5,0.3,70.9*
Cc1csc(NC(=O)c2ccoc2C)n1,0.2,80.0*,10.0,-10.6,0,100.0*
CCCn1c2c(c(O)c(C(=O)Nc3nc(C)cs3)c1=O)CCCC2,0.9,5.0,.,.,1,-0.5
COc1ccc2[nH]c(=O)c(CN(CCCN3CCOCC3)C(=O)NCc3ccccc3)cc2c1,1,-1.2,1.5,-0.8,1.1,-7.6
CCOc1ccccc1C(=O)N(Cc1ccccc1)Cc1cc2cc3c(cc2[nH]c1=O)OCCO3,.,.,4.1,-0.2,.,.
COc1ccc(C(C)=O)cc1COC(=O)c1cnc(C)cn1,0.8,18.1,-6.5,8.0,0.8,24.4
Cc1ccc(NC(=O)CN2CCN(c3ccccn3)CC2)c(Cl)c1,0.1,86.1*,-13.8,16.1,0.5,54.9*

# Screening data: PubChem BioAssay, several laboratories
